Pf growth 48h = P. falciparum growth inhibition at 48 hours (one generation). Potency, µM (top dose mostly 28.7 µM), hits mostly inhibitors. AID 504832. P. falciparum luciferase growth in erythrocytes, 48 h. hit rate 5.9% among 310,000
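Firefly luciferase activity from engineered P. falciparum reports growth; inhibitors lower the luminescent signal. Cultures contained 2% hematocrit erythrocytes at 0.1% final parasitemia.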
CHX counter = counter-screen hit for Shiga toxin inhibitors, cycloheximide | cell reporter, cycloheximide protein synthesis inhibition counterscreen | max response, % | AID 2314 | hit rate 12% among 300,000; in the data active = max response mostly above about 13%, no sharp cut-off; inactive = mostly below about 14%; note: read at 38.3 µM for the half of the compounds with a filed dose
LmPK inh = inhibitors of Leishmania mexicana pyruvate kinase; Q27686; Potency, µM (titrated, usually from 57.5 µM), actives largely listed as inhibitors; purified LmPK, Kinase-Glo ATP luminescence, 1 h; hit rate 0.37% among 290,000
Target sequence (Q27686 whole entry, looked up): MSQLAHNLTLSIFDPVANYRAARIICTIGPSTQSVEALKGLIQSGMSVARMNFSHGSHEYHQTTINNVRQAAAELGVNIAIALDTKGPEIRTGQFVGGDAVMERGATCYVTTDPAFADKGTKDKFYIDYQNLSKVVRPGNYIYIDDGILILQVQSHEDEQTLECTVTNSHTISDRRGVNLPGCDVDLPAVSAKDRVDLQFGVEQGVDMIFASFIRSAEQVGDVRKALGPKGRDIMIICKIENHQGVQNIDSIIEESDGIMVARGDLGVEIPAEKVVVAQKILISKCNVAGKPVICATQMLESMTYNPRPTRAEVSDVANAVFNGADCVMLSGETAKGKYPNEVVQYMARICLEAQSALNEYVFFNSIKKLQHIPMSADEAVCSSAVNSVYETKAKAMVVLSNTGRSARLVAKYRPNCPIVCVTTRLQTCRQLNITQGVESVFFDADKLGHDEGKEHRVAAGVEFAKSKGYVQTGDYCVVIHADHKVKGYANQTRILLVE
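Purified LmPK (0.1 nM) with 0.5 mM PEP and 0.1 mM ADP in imidazole buffer pH 7.2 with MgCl2/KCl, 1 h at room temperature. ATP formed was read by luciferase luminescence and normalized to no-enzyme and uninhibited controls.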
Shiga inhibitor = Shiga toxin inhibition; Vero cells, Shiga toxin protein synthesis inhibition reporter; inhibition, % at 38.7 µM; hit rate 9.2% among 290,000; AID 2315; in the data active = inhibition mostly above about 28%, no sharp cut-off; inactive = mostly below about 43%
Pf growth 96h = P. falciparum growth inhibition at 96 hour, primary screen for plastid delayed-death inhibitors | Potency, µM (doses to about 28.7 µM), hits mostly inhibitors | hit rate 6.9% among 320,000 | P. falciparum luciferase reporter growth, 96 h | AID 504834
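Infected RBCs, 2% Hct / 0.05% parasitemia final; luciferase-reporter P. falciparum; cpd 96 h, 37 C, 5% CO2; luciferase detection reagent; luminescence.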
Of the large screens only hits and unclear results are named; the others gave an inactive call. In the library only some 22% were active in any assay of this set; here they are far more common. Unless noted, calls come from the whole dose curve; as a rule, active = well fitted inhibition curve with a large enough effect; inconclusive = small, poorly fitted or top-dose-only effect, or another doubt; inactive = no such curve, though single readings can be large or run the other way.

OC(Cn1cncn1)(c1ccccc1)c1ccccc1	none (no result: Pf growth 96h)
Cc1cc(C)c2c(N)c(C(=O)c3ccc(Cl)c(Cl)c3)sc2n1	Shiga inhibitor 81.6
CN(C)Cc1nc2ccccc2c(=O)n1CC(=O)Nc1cccc(S(=O)(=O)N2CCOCC2)c1	none
O=C(Cn1nc(C(=O)O)c2ccccc2c1=O)Nc1ccc2c(c1)C(=O)c1ccccc1C2=O	CHX counter 24
CCN1CCN(Cc2nc3cc(NC(=O)COc4ccc([N+](=O)[O-])cc4)ccc3n2C)CC1	Pf growth 48h inconclusive, Pf growth 96h inconclusive
COc1ccc(N2CCN(C(c3cccs3)C(C)NC(=O)C(=O)N3CCCC3)CC2)cc1 (stereo not drawn)	Pf growth 48h inconclusive
CC(=O)[C@]1(O)Cc2c(O)c3c(c(O)c2[C@@H](O[C@H]2C[C@H](N)[C@H](O)[C@H](C)O2)C1)C(=O)c1c(O)cccc1C3=O	Pf growth 48h 2.4µM, Pf growth 96h 1.5µM (no result: LmPK inh)
C/C(=N/NC(=O)c1ccc(Br)o1)c1cccc(NC(=O)c2ccc(C)o2)c1	CHX counter 28, Shiga inhibitor 136, Pf growth 96h inconclusive
Cc1cccc(NC(=O)c2ccccc2OCC(=O)N2CCCC2)c1C	none
CCNC(=S)N/N=C/c1ccc(F)cc1	Pf growth 96h inconclusive
Cc1cc(C)c([N+](=O)[O-])cc1NC(=O)CCSc1ccccc1Cl	Pf growth 48h inconclusive, Pf growth 96h inconclusive
Cc1ccc(Cn2nc(C)cc2C(=O)Nc2ccccc2Cl)cc1	CHX counter 59.2, Shiga inhibitor 147.3
CCN1CCCC1CNC(=O)c1cn(C)c2ccc(S(=O)(=O)N3CCCCCC3)cc2c1=O (stereo not drawn)	none
CC(C)CCNC(=O)[C@H](Cc1ccccc1)N1Cc2ccccc2C1=O	none
C/C(CC(=O)Nc1ccc(Cl)cc1Cl)=N\NC(=O)c1ccncc1	none
CN(C)/C=N/c1cc(=O)n(C)c(=O)n1Cc1ccccc1	Pf growth 96h inconclusive
COCCNC(=S)N/N=C(\C)c1cccc(OC)c1	Pf growth 96h inconclusive
O=C1CCc2cc(S(=O)(=O)Nc3ccccc3)cc3c2N1CCC3	none (no result: CHX counter, LmPK inh, Shiga inhibitor)
COc1cc(CC(=O)Nc2ccc3c(c2)CCC3)cc(OC)c1OC	Pf growth 48h inconclusive
COc1ccc(-c2cc(C(=O)N3CCCCCC3)c3ccccc3n2)cc1	Pf growth 48h 9.28µM, Pf growth 96h 3.29µM (no result: CHX counter, LmPK inh, Shiga inhibitor)
CC1=NN(C(N)=S)C(=O)C1N=Nc1cccc([N+](=O)[O-])c1 (stereo not drawn)	none
C=CCNC(=O)N1CCC(c2nc3ccccc3s2)CC1	Pf growth 96h inconclusive
Cc1ccc(Nc2nc(-c3ccc(C)cc3)c(CC(=O)O)s2)cc1	CHX counter 14
NS(=O)(=O)c1cccc(NC(=O)CSc2nn(-c3ccccc3)c(=S)s2)c1	Pf growth 48h 1.9µM, Pf growth 96h 1.2µM
COCCn1c(SCC(=O)c2cc(C)n(C)c2C)nc2ccccc2c1=O	CHX counter 11
CCOc1cc(CNc2ccc3c(c2)CCC3)ccc1O	CHX counter 33.8
Cn1c(SCC(=O)Nc2ncc(C(F)(F)F)cc2Cl)nnc1-c1ccc(Cl)cc1	none
Cc1cc(C)n(C(=O)/C(C#N)=C/N(C)C)n1	none
CSCCNCc1c(C(=O)N2CCOCC2)nc2c(C)cccn12	Pf growth 96h inconclusive
CNc1c([N+](=O)[O-])cnn1-c1cccc(Cl)n1	none
Cc1ccc(NC(=O)c2cc(-c3ccccc3)nn2-c2ccccc2)cc1	Pf growth 96h 10µM
COc1cc(NC(=O)Cn2ccsc2=N)cc(OC)c1	Pf growth 96h inconclusive
COC(=O)c1cc(C)sc1NC(=O)CSc1ncccn1	none
Cc1csc2ncc(C(=O)Nc3ccccc3Cl)c(=O)n12	none
CC(=O)N1CCCC(C(=O)c2ccc(Oc3ccccc3)cc2)C1 (stereo not drawn)	CHX counter 34, Shiga inhibitor 57, Pf growth 96h inconclusive
CCC(CC)C(=O)Nc1ccc(Nc2ccccc2)cc1	CHX counter 18.8
O=C(CSc1ncnc2c1nnn2Cc1ccccc1F)NCC1CCCO1 (stereo not drawn)	Pf growth 48h 15µM, Pf growth 96h inconclusive
CC(C)OC(=O)c1nnn(-c2nonc2N)c1CN1CCCCCC1	Pf growth 48h inconclusive (no result: Pf growth 96h)
NC(=O)c1ccc(-n2nnnc2SCC(=O)Nc2ccccc2F)cc1	none
COc1ccc(CCNc2nc(N3CCCCC3)nc(N3CCCCC3)n2)cc1OC	Pf growth 48h 13.1µM
COc1ccc(-c2oc(=O)c3cc(OC)c(OC)cc3c2-c2cc(F)cc(OC)c2)cc1	Pf growth 48h inconclusive, Pf growth 96h 2.9µM (no result: CHX counter, LmPK inh, Shiga inhibitor)
Cc1c(C(=O)N2CCN(c3ccccc3)CC2)sc2ncnc(N3CCC(C)CC3)c12	none
Cc1cccc(NC(=O)C2CCN(C(=O)N3CCOc4ccccc43)CC2)c1C	Pf growth 48h inconclusive, Pf growth 96h 14.7µM
CCCOc1cccc(-c2cc(-c3n[nH]c(=S)n3CC)c3ccccc3n2)c1	Pf growth 48h 10.4µM, Pf growth 96h 3.7µM
O=C(NCCNS(=O)(=O)c1ccccc1Cl)c1cc(OCC(F)(F)F)ccc1OCC(F)(F)F	Pf growth 48h inconclusive, Pf growth 96h 11.7µM
CC1(C)Cc2c(c(N3CCCC3)nc3sc4c(N5CCN(CCO)CC5)ncnc4c23)CO1	Pf growth 48h 8.3µM
CC[C@H]1OC(=O)[C@H](C)[C@@H](O[C@H]2C[C@@](C)(OC)[C@@H](O)[C@H](C)O2)C(C)[C@@H](O[C@@H]2O[C@H](C)C[C@H](N(C)C)[C@@H]2O)[C@](C)(OC)C[C@@H](C)C(=O)[C@H](C)[C@@H](O)[C@]1(C)O (stereo partly drawn)	Pf growth 48h 13.5µM, Pf growth 96h 1.35µM (no result: CHX counter, LmPK inh, Shiga inhibitor)
CCCCN(C(=O)c1ccc([N+](=O)[O-])s1)c1c(N)n(CCCC)c(=O)[nH]c1=O	Pf growth 48h 10µM, Pf growth 96h inconclusive (no result: CHX counter, LmPK inh, Shiga inhibitor)
Cc1ccc(O)c(NC(=S)NC(=O)c2ccccc2Cl)c1	CHX counter 17.5
CCc1nc(NC(=O)c2sc(C)nc2C)sc1C(=O)OC	Pf growth 96h inconclusive
O=C(CSc1nnc(-c2ccco2)o1)NC1CCCCCC1	none (no result: Pf growth 48h)
CCOC(=O)N1CCN(Cc2nc(-c3cccc(Cl)c3)no2)CC1	none
